Measured values as given in ChEMBL document CHEMBL3988442, “University of Dundee, Small-Polar-MMV Screening Library” (2021).
About 13,000 (27%) of roughly 48,000 compounds showed an effect of 50% or more. Some of the results follow.

System: Wolbachia pipientis
Test: Anti-Wolbachia Cell-Based Screen
Format: functional
Parameters: scale not given: in the data most compounds retested in dose-response had high values
Settings: 5 µM

First: CC(O)c1cn(CC2CCN(C(=O)c3cccc(N(C)C)c3)CC2)nn1 (configuration not stated)
Second: CC(C)c1nnc2n1CCN(C(=O)c1ccc(OCC3CC3)cc1)C2
The “Percent Effect” value of the first is lower: -11.02% for the first, 5.374% for the second.

Going from `Cc1nnc(NC(=O)N2CCCN(C3CCCC3)CC2)s1` to `CC(C1CCN(Cc2cnn(C)c2C2CC2)CC1)N1CCCC1` (configuration not stated), the “Percent Effect” value rises from -2.14% to 22.88%.

First: CC1CCN(CCCNC(=O)Nc2cc3c(cc2Br)OCCO3)CC1
Second: NC(=O)c1ccc(OCCCN2CCC3(CC2)OCCCC3O)cc1 (configuration not stated)
The “Percent Effect” value of the first is lower: -0.7212% for the first, 101.3% for the second.

First: Cc1nc(-c2c(-c3ccccc3)ncn2[C@H]2C[C@@H](C(=O)O)N(C)C2)co1
Second: COc1ccccc1[C@@H]1CN(Cc2c(C)noc2C)C[C@H]1C(=O)O
The “Percent Effect” value of the first is higher: -9.295% for the first, -13.6% for the second.

Going from `CCSCc1ccnc(NC(=O)C2CCOC2)c1` (configuration not stated) to `O=C(CNC(=O)C1CC1)NCCOc1cccc(Cl)c1Cl`, the “Percent Effect” value falls from 20.8% to 3.053%.

Compared with `CCOc1ccc(C(=O)N2CCC(Oc3ccccc3)(C(=O)O)CC2)o1`, `O=C(NCC1(O)CCOc2ccccc21)Nc1ccccc1` (configuration not stated) is lower in “Percent Effect” value: -0.9818% for the first, -14.8% for the second.

Compared with `CC(C)(C)N1CCN(C(=O)c2cccnc2-n2cncn2)CC1`, `CCCS(=O)(=O)N1CCN(c2cc(-n3cnc(C)c3C)ncn2)CC1` is higher in “Percent Effect” value: -9.982% for the first, -4.672% for the second.

First: CCc1cc(N2CCC(NC(=O)CCC3CCCO3)CC2)ncn1 (configuration not stated)
Second: CCc1cc(N2CCC(NCc3ccc(C)o3)CC2)ncn1
The “Percent Effect” value of the first is lower: -4.201% for the first, 91.75% for the second.

First: CCc1cc(N2CCC(NCCc3ccccc3F)CC2)nc(C)n1
Second: CCc1cc(N2CCC(NCCc3ccc(C)o3)CC2)nc(C)n1
The “Percent Effect” value of the first is lower: 82.1% for the first, 97.78% for the second.

Going from `CCCc1cc(N2CCC(NCC3(O)CCCCC3)CC2)nc(C)n1` to `CCCc1cc(N2CCC(NCCc3ccc(O)cc3)CC2)nc(C)n1`, the “Percent Effect” value rises from -11.13% to 19.96%.

First: Cc1nc(CCNC2CCN(Cc3ccccc3)C2)sc1C (configuration not stated)
Second: CCc1cc(N2CCC(NCCc3nc(C)c(C)s3)CC2)nc(C)n1
The “Percent Effect” value of the first is lower: -12.11% for the first, 99.23% for the second.

Going from `CCc1cc(N2CCC(NCCSc3nnnn3C)CC2)nc(C)n1` to `Cc1nc(C)c(C)c(N2CCC(NCCOc3ccccc3)CC2)n1`, the “Percent Effect” value rises from 4.673% to 8.772%.

First: CCc1csc(CNC2CCN(c3ccc(C)cc3)CC2)n1
Second: COCC(C)N(C)C(=O)NC1CCN(c2ncccn2)CC1 (configuration not stated)
The “Percent Effect” value of the first is lower: -9.18% for the first, 0.8848% for the second.

Compared with `Cc1cccc(C(C(=O)NCCc2nc(C)cc(=O)[nH]2)N(C)C)c1` (configuration not stated), `Cc1ccc2c(c1)N(C(=O)c1c[nH]c(C)cc1=O)CC(C)O2` (configuration not stated) is higher in “Percent Effect” value: 7.079% for the first, 67.22% for the second.

Compared with `Nc1nc(CCCNC(=O)C2CCCN(Cc3ccco3)C2)cs1` (configuration not stated), `CC(NCc1ccco1)c1nnc2n1CCCC2` (configuration not stated) is lower in “Percent Effect” value: 11.5% for the first, -19.1% for the second.

Going from `Cc1ccccc1C(=O)NCCC(=O)NS(=O)(=O)c1cccnc1` to `Cc1ccc2c(c1)OC(C)CN2C(=O)CCc1cccnc1` (configuration not stated), the “Percent Effect” value rises from -14.99% to 9.162%.

Going from `CCn1cncc1CNc1ccc(-c2nc(CC(C)C)no2)cn1` to `CCN(Cc1noc(C2CC2)n1)Cc1ccc(C#N)cc1F`, the “Percent Effect” value falls from 7.108% to -1.413%.

Compared with `CC(NCc1ccc(Cl)o1)c1nnc2n1CCCC2` (configuration not stated), `Cc1ccc(CNC(C)c2nnc3n2CCCC3)o1` (configuration not stated) is lower in “Percent Effect” value: -1.685% for the first, -12.78% for the second.

Going from `Cc1ccoc1CNC(C)c1nnc2n1CCCC2` (configuration not stated) to `COc1cc(CNC(C)c2nnc3n2CCC3)cc(OC)c1` (configuration not stated), the “Percent Effect” value rises from -17.53% to 10.34%.

First: COc1c(CNCc2nnc3n2CCCCC3)c(C)nn1C.Cl
Second: Cn1cc(N)c(-c2nnc3n2CCCC3)n1
The “Percent Effect” value of the first is lower: -7.415% for the first, 140.1% for the second.

Going from `CCn1cc(N)c(-c2nnc3n2CCCC3)n1` to `CCn1cc(N)c(-c2nnc3n2CCC3)n1`, the “Percent Effect” value falls from 106% to 92.6%.

First: O=C(O)c1ccnc(-c2ccnc(COc3ccc(Cl)cc3)n2)c1
Second: CC1CN(C(=O)c2ccc(C(N)=O)cc2)c2ccc(F)cc2O1 (configuration not stated)
The “Percent Effect” value of the first is lower: -21.17% for the first, -13.6% for the second.

Compared with `Cc1cc(C2CCC2)nc(N2CCC3(CC2)OCCCC3O)n1` (configuration not stated), `COc1ccccc1S(=O)(=O)N1CCC2(CC1)OCCCC2O` (configuration not stated) is higher in “Percent Effect” value: -2.811% for the first, 6.351% for the second.

Compared with `OC1CCCOC12CCN(CCCOc1ccccc1F)CC2` (configuration not stated), `O[C@H]1CN(CCCOc2ccccc2F)CC[C@@]12CCCO2` is higher in “Percent Effect” value: 114.2% for the first, 134.4% for the second.

Compared with `O[C@H]1CCN(CCCOc2ccccc2F)C[C@@]12CCCO2`, `NC(=O)c1ccc(OCCCN2C[C@H](C3CC3)[C@@H](N)C2)cc1` is lower in “Percent Effect” value: 90.29% for the first, -11.21% for the second.

Going from `O=C(C1CCC1)N1CCN(Cc2ccc(F)cc2)[C@H]2CS(=O)(=O)C[C@H]21` to `COCCN1CCO[C@@H]2CN(C(=O)Cc3cccc(F)c3)CC[C@@H]2C1.O=C(O)C(F)(F)F`, the “Percent Effect” value falls from 11.26% to 6.529%.

Compared with `O=C(Nc1ccccn1)NC1CCN(c2ccccc2OC(F)F)C1` (configuration not stated), `CC1CN(C(=O)c2cc[nH]c(=O)c2)c2ccccc21` (configuration not stated) is higher in “Percent Effect” value: -25.38% for the first, 6.091% for the second.

First: COc1ccc2nc(C[C@@H]3C[C@@H](C(C)C)[C@H](CN)C=C3C)[nH]c2n1
Second: CCOc1ccc(N(C)S(=O)(=O)c2c[nH]c(C(C)C)n2)cc1
The “Percent Effect” value of the first is higher: 16.51% for the first, -17.69% for the second.

Compared with `C1CCC(NCC2(N3CCOCC3)CCSC2)C1` (configuration not stated), `Cc1cc(NS(=O)(=O)CC2CCCCO2)ccc1F` (configuration not stated) is higher in “Percent Effect” value: -110.3% for the first, 4.819% for the second.

Going from `Cc1cc(S(C)(=O)=O)c(C)c(S(=O)(=O)NCC2CCCO2)c1` (configuration not stated) to `Cc1cc(NCC2CCCO2)cc(=O)n1C` (configuration not stated), the “Percent Effect” value rises from -7.327% to 135.4%.

Going from `O=C1NCCO[C@H]2CN(C(=O)Cc3cccs3)CC[C@@H]12` to `CS(=O)(=O)N1CCO[C@@H]2CN(C(=O)Cc3cccs3)CC[C@@H]2C1`, the “Percent Effect” value rises from -57.9% to 99.33%.

First: O=C(Cc1cccs1)N1C[C@@H]2CN(Cc3ccoc3)CCO[C@@H]2C1.O=C(O)C(F)(F)F
Second: CN1CCO[C@@H]2CN(C(=O)Cc3cccs3)CC[C@@H]2C1.O=C(O)C(F)(F)F
The “Percent Effect” value of the first is lower: -6.419% for the first, 104.2% for the second.

First: CN(C)C[C@H]1OC[C@@H]2CCN(C(=O)Cc3cccs3)C[C@@H]21.O=C(O)C(F)(F)F
Second: CC(C)N1CCO[C@@H]2CN(C(=O)Cc3cccs3)CC[C@@H]2C1.O=C(O)C(F)(F)F
The “Percent Effect” value of the first is lower: -1.59% for the first, 111.3% for the second.

Going from `O=C(Cc1cccs1)N1CCOC(c2cccc(O)c2)C1` (configuration not stated) to `Cc1ccc2c(c1)OC(C)CN2C(=O)CCc1cscn1` (configuration not stated), the “Percent Effect” value rises from -7.888% to -1.954%.

Going from `Cc1ccc2c(c1)N(C(=O)c1cc[nH]c(=O)c1)CC(C)O2` (configuration not stated) to `Cc1ccc2c(c1)OC(C)CN2C(=O)c1c[nH]c(C)cc1=O` (configuration not stated), the “Percent Effect” value falls from 102.6% to 100.7%.

Going from `Cc1ccc2c(c1)OC(C)CN2C(=O)Cc1ccc(C)nc1` (configuration not stated) to `Cc1ccc2c(c1)N(C(=O)c1nccnc1N)CC(C)O2` (configuration not stated), the “Percent Effect” value rises from -1.859% to -0.6709%.
